Compound activity from PubChem BioAssay.
Compounds with a hit are over-represented: about 3.7% of the library has one in this group of screens.
A549 tox = Nrf2 qHTS screen for inhibitors: counterscreen for cytotoxicity. A549 ARE-Fluc cells, CellTiter-Fluor viability, 18-24 h. Potency, µM (series often up to 46 µM), without a hit: at the highest dose activity change, negative = cytotoxicity, most hits filed as inhibitors. 0.16% of 390,000 active; further: on the % scale 0 is the no-effect control and ±100 the full control effect
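A549 ARE_Fluc cells in 5% FBS OPTI-MEM were exposed to compounds in concentration-response for 18-24 h at 37 deg C. Viability was read by CellTiter-Fluor fluorescence (Ex 405/Em 525) after 30 min, before the luciferase read.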
Nrf2 block = Nrf2 qHTS screen for inhibitors; 2.1% of 360,000 active; A549 ARE-Fluc reporter, luciferase luminescence, 18-24 h; Potency, µM (highest dose often 46 µM), for inactives: at the highest dose activity change, negative = inhibition, hits mostly inhibitors; further: on the % scale 0 is the no-effect control and ±100 the full control effect; nearly all actives have a fitted effect of over 60% in size
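Nrf2 function is reported as luminescence of an ARE-controlled luciferase in A549 cells. Compounds were tested at several concentrations, and a CellTiter-Fluor read on the same wells flagged cytotoxicity.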
ELG1 repair inh = qHTS screen for small molecules that inhibit ELG1-dependent DNA repair in human embryonic kidney (HEK293T) cells expressing luciferase-tagged ELG1; Potency, µM (highest dose often 46.1 µM), for the others: at the top dose activity change, negative = inhibition, usual class: inhibitors; 2.3% of 330,000 active; HEK293T ELG1-luciferase reporter, luminescence, 16 h; DNA damage induced by 5-fluorouridine; further: on the % scale 0 is the no-effect control and ±100 the full control effect; nearly all actives have a fitted effect of over 55% in size
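Overnight (16 hr) co-exposure of 2,000 cells/well to 5-fluorouridine and compound at 37 °C preceded detection. Luciferase was quantified via ONE-Glo luminescence; loss of signal denotes inhibition.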
Nrf2 ARE act = qHTS of Nrf2 Activators; AREc32 ARE-luciferase reporter (MCF7-derived line), luminescence, 24 h; Potency, µM (titrated, usually from 46.1 µM), for the others: at the top dose activation, usual class: activators; 0.31% of 410,000 active; AID 624171, 2012; further: % of control where 0% means no effect; nearly all actives have a fitted effect of over 65% in size
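For detection, Steady-Glo was added and plates sat 30 min at RT; before that, AREc32_Fluc cells grown overnight in OPTI-MEM/5% FBS had been treated with 23 nL compound for 24 hr at 37 deg C.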
Numbers without * were called inactive; ? = inconclusive; . = not tested or not shown. The call rests on the fitted dose curve; in most records, active means well fitted curve in the direction sought with a large enough effect; inconclusive means small, poorly fitted or top-dose-only effect, or another doubt; inactive means no such curve, though single readings can be large; an effect the other way counts as inactive or inconclusive. Potency means the concentration at half of the fitted maximal effect.

SMILES | A549 tox | Nrf2 block | ELG1 repair inh | Nrf2 ARE act
O=C(OCc1c(-c2ccccc2)ncc2ccccc12)c1cccc(Br)c1 | 8% | -25% | 9.2µM* | 0%
CC(=O)c1ccc(-n2cc(-c3ccc(C(C)(C)C)cc3)[n+]3c2SCCC3)cc1 | -7% | ? | 7.3µM* | 3%
CC(CCc1ccccc1)NC(=S)NC(=O)c1ccco1 (stereo not given) | 11% | -9% | 4% | 5%
COc1ccc(Cn2c(CNS(=O)(=O)c3ccc(C)c(C)c3)nc3cccnc32)cc1 | 1% | . | . | 3%
S=c1[nH]nc(Cc2cccs2)n1-c1ccccc1Cl | 6% | 16µM* | 6% | -1%
COc1cccc(C(=O)c2sc(NC(C)C)nc2N)c1 | ? | . | 21µM* | -2%
COc1ccc2[nH]c3c(N4CCC(O)(c5cccc(C(F)(F)F)c5)CC4)ncnc3c2c1 | ? | 23µM* | ? | -1%
CCn1nc(C)c(CCN(C)C(=O)Nc2cc(Cl)ccc2C)c1C | -3% | . | . | -1%
Cc1cc(O)c(C(c2ccc(Cl)cc2)N2CCN(c3ccccc3)CC2)c(=O)n1Cc1ccco1 (stereo not given) | 0% | . | . | -1%
COc1ccccc1NS(=O)(=O)c1cccc(C(=O)NN)c1 | -26% | -28% | -3% | 0%
COc1ccccc1NC(=O)CN1CCN(CC(=O)Nc2ccc(Cl)c(C(F)(F)F)c2)CC1 | ? | . | 18µM* | 10%
Cc1ccc(-n2cc(C(=O)OCc3ccc(F)c(F)c3)c3ccccc3c2=O)cc1 | 8% | . | . | 4%
COc1ccc(Br)c(C(=O)Nc2cccc(S(=O)(=O)N3CCOCC3)c2)c1 | 9% | -11% | -4% | -1%
COc1ccc(S(=O)(=O)N2CCc3ccccc32)cc1C(=O)NC1(C)CCS(=O)(=O)C1 (stereo not given) | 3% | -17% | 16% | 0%
c1ccc2c(-c3ccncc3)c[nH]c2c1 | -10% | ? | 21µM* | 0%
COc1ccc(-c2cc(C(F)(F)F)nc(SCC(=O)N(C)Cc3ccccc3)n2)cc1 | -11% | ? | . | 4%
O=C(COc1ccccc1Cl)Nc1ccc(N2CCN(C(=O)c3ccccc3)CC2)cc1 | -16% | ? | 13µM* | -2%
NS(=O)(=O)c1ccc(CCNC(=O)c2cc3ccccc3oc2=O)cc1 | 5% | 1% | 11% | 0%
O=c1[nH]c2cc3c(cc2cc1CN(Cc1cccnc1)C(=S)NCc1ccco1)OCO3 | -3% | -12% | 12µM* | 0%
C=C1C(=O)O[C@@]23[C@H]1CC[C@@H](C)[C@@H]2CC[C@@]1(C)O[C@@H]31 | ? | 15µM* | ? | -3%
CC(=O)c1ccc(N2CCN(c3ncc(C(F)(F)F)cc3Cl)CC2)cc1 | 0% | ? | -13% | 0%
O=c1c2ccc([N+](=O)[O-])cc2ncn1CCOc1ccccc1 | -1% | 2% | ? | 3%
CC(/C=C/c1ccccc1)=N\Nc1nc2c(c(=O)[nH]c(=O)n2C)n1CCO | 3% | -12% | 8% | 28%
CCC(=O)Nc1ccc(N2CCN(C(=O)c3cccs3)CC2)cc1 | 26% | 11% | 0% | 0%
CCOC(=O)N1CCC(N2Cc3cccc(C(=O)Nc4ccccc4OC)c3C2=O)CC1 | 5% | -8% | -10% | 0%
COc1cc(C2CC(=O)c3cnc(N4CCN(Cc5ccccc5)CC4)nc3C2)cc(OC)c1OC (stereo not given) | ? | ? | 3.3µM* | 0%
Cc1cccnc1CNC(=O)C1(C)CCCN1CC(C)C (stereo not given) | . | . | . | 0%
O=C(CNC(=O)c1ccc2ccccc2c1)OC(C(=O)Nc1cc(C(F)(F)F)ccc1Cl)c1ccccc1 (stereo not given) | 10% | 3% | . | .
Cc1nc(C)c(C(=O)N2CCCC(C(=O)c3ccc(Cl)cc3C)C2)s1 (stereo not given) | -1% | 3% | -7% | 0%
CC[n+]1c(/C=C/c2ccc(N(C)C)cc2)ccc2ccccc21 | 21µM* | 8.2µM* | 12% | -1%
